Laboratory results from PubChem BioAssay (NCI).
This is part of a sample that, as a whole, favours compounds with a hit. Of some 83,000 tested, about 20% had one in any assay.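 Cells were grown in 96-well plates and exposed to the test compound at a single concentration for 48 hours; results are reported as percent growth, with values below 10 considered active.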 Values without a mark were called inactive. Activity calls are given as the source filed them.

Key:
Test in all cases: NCI-60 one-dose screen, 48 h (100 = growth as untreated, 0 = no growth, -100 = all killed)
DU-145 prostate = conditions: 10 µM unless noted
K-562 leukemia = conditions: 10 µM unless noted
MALME-3M melanoma = conditions: 10 µM unless noted
MDA-MB-231 breast = conditions: 10 µM unless noted
RXF 393 renal = conditions: 10 µM unless noted
SF-268 CNS = conditions: 10 µM unless noted
SF-295 CNS = conditions: 10 µM unless noted
SF-539 CNS = conditions: 10 µM unless noted
UACC-257 melanoma = conditions: 10 µM
M14 melanoma = conditions: 10 µM unless noted
HCT-15 colon = conditions: 10 µM unless noted
HT29 colon = conditions: 10 µM unless noted
SNB-75 CNS = conditions: 10 µM unless noted
SNB-19 CNS = conditions: 10 µM unless noted
U251 CNS = conditions: 10 µM unless noted
PC-3 prostate = conditions: 10 µM unless noted
SK-MEL-5 melanoma = conditions: 10 µM unless noted
UACC-62 melanoma = conditions: 10 µM unless noted
LOX IMVI melanoma = conditions: 10 µM unless noted
SK-MEL-28 melanoma = conditions: 10 µM unless noted

SMILES | growth (DU-145 prostate) | growth (K-562 leukemia) | growth (MALME-3M melanoma) | growth (MDA-MB-231 breast) | growth (RXF 393 renal) | growth (SF-268 CNS) | growth (SF-295 CNS) | growth (SF-539 CNS) | growth (UACC-257 melanoma) | growth (M14 melanoma) | growth (HCT-15 colon) | growth (HT29 colon) | growth (SNB-75 CNS) | growth (SNB-19 CNS) | growth (U251 CNS) | growth (PC-3 prostate) | growth (SK-MEL-5 melanoma) | growth (UACC-62 melanoma) | growth (LOX IMVI melanoma) | growth (SK-MEL-28 melanoma)
CC1(C)CC[C@]2(C(=O)O)CC[C@]3(C)C(=CCC4[C@@]5(C)C[C@@H](O)[C@@H]6OC(c7cccc([N+](=O)[O-])c7)OC[C@@]6(C)C5CC[C@]43C)C2C1 (stereo not given in full) | 60.1% | 44.9% | 86.7% | 82% | 85.3% | 74.6% | 36.8% | 83.7% | 103% | 72.8% | 37.6% | 59% | 84.4% | 61.9% | 41.5% | 65% | 64.5% | 69.2% | 42.7% | 87.4%
O=C(NNc1nc2cc(F)cc(F)c2n2cccc12)c1ccncn1 | 18.7% | 8.02% (active) | 28.3% | 32.2% | 18.8% | 12.5% | 15.1% | 7.47% (active) | 5.21% (active) | 4.27% (active) | 25.3% | 23.8% | 19.3% | 21.9% | 9.14% (active) | 33.6% | -4.3% (active) | 3.64% (active) | 6.37% (active) | 22.9%
CCOC(=O)c1ccc(N/C=C/C(=O)c2ccccc2)cc1 | 101% | 98.8% | 107% | 105% | 99% | 102% | 93.4% | 101% | 108% | 97% | 86.2% | 103% | 97% | 92.1% | 99.7% | 95.7% | 99.4% | 87.5% | 96.3% | 97.2%
CCNC(=O)Oc1ccc(/C(=C(/C)c2ccc(Cl)cc2)c2ccc(OCCN3CCCC3)cc2)cc1 | 102% | 13.5% | 63.6% | 88.5% | 66.9% | 90.5% | 96.8% | 76.4% | 81.1% | 68% | 60.5% | 19.6% | 85.7% | 81.6% | 60.1% | 82.4% | 86.3% | 98.3% | 49.2% | 89%
CCOC(=O)c1c(NCC(=O)Nc2cccc([N+](=O)[O-])c2)sc2c1CCCC2 | -15.2% (active) | 3.3% (active) | -63.9% (active) | -44% (active) | -84.6% (active) | -42.2% (active) | -90.2% (active) | -55.6% (active) | -27% (active) | -85.2% (active) | -42.4% (active) | -71.5% (active) | -48.6% (active) | -17.3% (active) | -26.5% (active) | -34% (active) | -98.4% (active) | -90.3% (active) | -73% (active) | -80.2% (active)
Cc1ccc(-c2cc3nc(C(Cl)Cl)nc(-c4ccccc4)n3n2)cc1 | 2.08% (active) | 90.4% | 122% | 79.7% | 70.4% | 89% | 79.8% | 90.8% | 112% | 112% | 75.6% | 74.9% | 99.3% | 74.1% | 66.8% | 79.3% | 92.2% | 91.9% | 109% | 101%
CC(C)Sc1nc(NC2CC2)c(C#N)c(-c2ccccc2)n1 | 99.1% | 87.6% | 57.1% | 82% | 77.5% | 95.8% | 72% | 82.2% | 102% | 95.1% | 92.4% | 91.1% | 34.7% | 90% | 85.1% | 92.5% | 100% | 87.6% | 67.9% | 98.7%
CN1CCN(c2ccc3c(C(N)=O)c(NC(=O)c4ccc(C(C)(C)C)cc4)sc3c2)CC1 | 87.4% | 21.2% | 81.6% | 90.6% | 81.8% | 97.6% | 79.8% | 63.6% | 92.7% | 90% | 16.4% | 20.4% | 81.6% | 76.2% | 59.1% | 79.2% | 89.7% | 99.5% | -53.3% (active) | 90%
CCNCc1c(-c2cccc(OC(F)(F)F)c2)[nH]c2ccc(N3CCCC3)cc2c1=O | 15% | 6.77% (active) | 39.5% | 20% | -9.04% (active) | 45.1% | 3.08% (active) | 2.73% (active) | 62.2% | -0.303% (active) | 9.2% (active) | 7.01% (active) | -5.02% (active) | 19.8% | 20% | 14.6% | 15.5% | 30.3% | 21.9% | 48%
O=S(=O)(Nc1cc(Cl)c(F)c(Cl)c1)c1ccc(-c2cnc(C3CC3)o2)cc1 | 24.4% | 15% | 55% | 56.2% | 5.28% (active) | 73.9% | 16.8% | 19.2% | 70.3% | 23% | 35.2% | 13.4% | -4.2% (active) | 44.3% | 30.4% | 25.2% | 28.8% | 42.6% | 43.2% | 66.7%
C/C(=N\NC(=S)Nc1ccc(Br)cc1)c1cc2ccccc2oc1=O | 29.4% | 9.69% (active) | 24% | 23.2% | -24.2% (active) | 14.5% | 32.1% | 20.9% | 10.1% | -28.8% (active) | 10% | 90.3% | 17.5% | 35.2% | 17.8% | 26.7% | -24.7% (active) | -20.5% (active) | 14% | 21.6%
C=C(C)[C@@H]1CC[C@]2(C(=O)ON)CC[C@]3(C)[C@H](CC[C@@H]4[C@@]5(C)C/C(=C/c6ccc(Br)cc6)C(=O)C(C)(C)[C@@H]5CC[C@]43C)[C@@H]12 | 79.2% | 46.3% | 83.2% | 80.6% | 78.4% | 81.1% | 74.9% | 75.9% | 81.1% | 76% | 57.8% | 71.5% | 104% | 78.2% | 70.8% | 45.8% | 86.1% | 59.5% | 69.7% | 84.7%
CN(C)c1ccc(/C=N/Nc2nc(N/N=C/c3ccc(N(C)C)cc3)nc(N3CCOCC3)n2)cc1 | 92.7% | 6.35% (active) | 114% | 99.5% | 93.1% | 97.8% | 13.8% | 96.7% | 103% | 103% | 22.4% | 102% | 87.4% | 91.3% | 44.3% | 87.7% | 100% | 97.8% | 87.7% | 106%
COc1ccc(-c2cc(-c3ccc(Cl)cc3)nc3nc(N)nn23)cc1 | 101% | 116% | 118% | 104% | 91.8% | 89.9% | 97.3% | 95.5% | 109% | 117% | 90.2% | 99.5% | 104% | 91.5% | 91% | 106% | 93.6% | 92.8% | 105% | 116%
Cn1cc(-c2nn3cc(-c4ccncc4)nc3s2)c2cc(Cl)ccc21 | 74.3% | -1.66% (active) | 48.2% | 73.5% | 75.9% | 67.9% | 35.1% | 82.1% | 89.1% | 52.5% | 5.44% (active) | 4.2% (active) | 88.6% | 83% | 56.6% | 14.6% | 55.7% | 54.5% | 39.4% | 88.1%
